# From PubChem BioAssay (NCI)
# The panel holds about 79,000 compounds, 15% with a hit somewhere; the sample as a whole holds those more often. Unmarked numbers belong to inactive results. Calls of active or inactive are those of the source. No stated cut-off is given here; in the data, active means growth inhibition above about 70%; inactive means the rest.
# How the values were obtained:
# [1] = NCI Yeast Anticancer Drug Screen. Data for the rad52 strain (AID 147);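 further: 0% = growth of vehicle-treated control cultures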; conditions: S. cerevisiae rad52 mutant growth inhibition, hits give high values
# Procedure, shortened: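 DNA repair-defective yeast; compound exposure; growth scored against vehicle controls.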
# [2] = NCI Yeast Anticancer Drug Screen. Data for the wt1 strain (AID 149);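 further: 0% = growth of vehicle-treated wt1 cultures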; conditions: S. cerevisiae wt1 strain (SPY 50644) growth inhibition, hits give high values
# Procedure, shortened: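 Growth inhibition read against vehicle controls after compound exposure of the wt1 yeast strain.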
# [3] = NCI Yeast Anticancer Drug Screen. Data for the rad50EPP+ strain (AID 151);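 further: 0% = growth of vehicle-treated control cultures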; conditions: S. cerevisiae rad50 mutant strain, hits give high values
# Procedure, shortened: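 rad50EPP+ yeast treated with test compounds. Readout: growth vs vehicle control.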
# [4] = NCI Yeast Anticancer Drug Screen. Data for the mgt1 strain (AID 153); conditions: S. cerevisiae mgt1 mutant growth inhibition, hits give high values
# Procedure, shortened: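 Growth inhibition relative to vehicle controls was scored for the mgt1 yeast strain after compound exposure.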
# [5] = NCI Yeast Anticancer Drug Screen. Data for the rad50 strain (AID 155);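 further: 0% = growth of vehicle-only cultures of the same strain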; conditions: S. cerevisiae rad50 strain growth inhibition, hits give high values
# Procedure, shortened: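 Readout: growth inhibition relative to vehicle-treated cultures. Compound exposure was carried out in a genetically defined yeast strain deficient in DNA damage repair.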
# [6] = NCI Yeast Anticancer Drug Screen. Data for the mec2-1 strain (AID 157); conditions: S. cerevisiae mec2-1 strain, hits give high values
# Procedure, shortened: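 Growth inhibition is read against vehicle-treated controls after compound exposure of the mec2-1 yeast strain, which is defective in DNA damage repair or cell cycle control.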
# [7] = NCI Yeast Anticancer Drug Screen. Data for the rad14 strain (AID 159);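 further: 0% = growth of vehicle-treated control cultures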; conditions: S. cerevisiae rad14 strain growth inhibition, hits give high values
# Procedure, shortened: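 Growth inhibition vs vehicle controls; genetically altered yeast strain (DNA damage repair defect) treated with test compounds.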
# [8] = NCI Yeast Anticancer Drug Screen. Data for the sgs1 mgt1 strain (AID 161);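 further: 0% = growth of cultures given vehicle only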; conditions: S. cerevisiae sgs1 mgt1 strain, hits give high values
# Procedure, shortened: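 Growth of a repair-deficient yeast mutant was monitored after compound treatment and expressed as inhibition relative to vehicle-treated cultures.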
# [9] = NCI Yeast Anticancer Drug Screen. Data for the CLN2oe strain (AID 163);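 further: 0% = growth of vehicle-only control cultures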; conditions: S. cerevisiae CLN2oe strain, hits give high values
# Procedure, shortened: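 Compound-treated yeast; growth vs vehicle ctrl = % inhibition. Genetically altered strain (cell-cycle control).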
# [10] = NCI Yeast Anticancer Drug Screen. Data for the cln2 rad14 strain (AID 165);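 further: 0% = growth equal to vehicle treated cultures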; conditions: S. cerevisiae cln2 rad14 strain, hits give high values
# Procedure, shortened: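 Growth inhibition, relative to vehicle-treated controls, is the read-out. The test organism is a yeast strain with defined genetic alterations, cln2 rad14.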
# [11] = NCI Yeast Anticancer Drug Screen. Data for the bub3 strain (AID 167); conditions: S. cerevisiae bub3 mutant strain, hits give high values
# Procedure, shortened: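 Readout: yeast growth inhibition, expressed relative to vehicle-only wells. The test organism is a mutant strain from a panel with lesions in DNA repair or checkpoint genes.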
# [12] = NCI Yeast Anticancer Drug Screen. Data for the mlh1 strain (AID 171);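 further: 0% = growth of vehicle-treated control cultures of the same strain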; conditions: S. cerevisiae mlh1 strain growth inhibition, hits give high values
# Procedure, shortened: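 Compounds are applied to a genetically altered yeast strain, and its growth is compared with that of vehicle-treated cultures to give percent inhibition.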
# [13] = NCI Yeast Anticancer Drug Screen. Data for the mlh1 rad18 strain (AID 175); conditions: S. cerevisiae mlh1 rad18 strain growth inhibition, hits give high values
# Procedure, shortened: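 Cells of a genetically altered yeast strain, deficient in DNA damage repair, were treated with compound. Their growth was then compared with that of vehicle-treated cultures to give inhibition.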
# [14] = NCI Yeast Anticancer Drug Screen. Data for the rad18 strain (AID 177); conditions: S. cerevisiae rad18 mutant growth inhibition, hits give high values
# Procedure, shortened: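 Compounds are applied to a repair-deficient yeast strain, and growth is compared with that of vehicle-treated cultures to give percent inhibition.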
# [15] = NCI Yeast Anticancer Drug Screen. Data for the sgs1 strain (AID 173);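 further: 0% = growth of vehicle-only control cultures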; conditions: S. cerevisiae sgs1 mutant, hits give high values
# Procedure, shortened: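 Compounds applied to genetically altered yeast; growth compared with vehicle-treated cultures to give % inhibition.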
# [16] = at 5.0 µM (retest, dose inferred, filed as 0.5)
# [17] = at 50.0 µM (retest, dose inferred, filed as 5.0)
smiles,measurement,setting,value
COC(=O)C1(C)CCc2c(ccc3ccccc23)C1=O (stereo unspecified),growth inhibition,[1]; at 1.2 µM,-1%
same,growth inhibition,[1]; at 3.7 µM,4%
same,growth inhibition,[1]; at 11.0 µM,12%
same,growth inhibition,[1]; at 33.0 µM,4%
same,growth inhibition,[1]; at 100.0 µM,44%
same,growth inhibition,[2]; at 1.2 µM,0%
same,growth inhibition,[2]; at 3.7 µM,-2%
same,growth inhibition,[2]; at 11.0 µM,-3%
same,growth inhibition,[2]; at 33.0 µM,-2%
same,growth inhibition,[2]; at 100.0 µM,-13%
same,growth inhibition,[3]; at 1.2 µM,-1%
same,growth inhibition,[3]; at 3.7 µM,13%
same,growth inhibition,[3]; at 11.0 µM,28%
same,growth inhibition,[3]; at 33.0 µM,23%
same,growth inhibition,[3]; at 100.0 µM,49%
same,growth inhibition,[4]; at 1.2 µM,-1%
same,growth inhibition,[4]; at 3.7 µM,0%
same,growth inhibition,[4]; at 11.0 µM,-1%
same,growth inhibition,[4]; at 33.0 µM,-2%
same,growth inhibition,[4]; at 100.0 µM,30%
same,growth inhibition,[5]; at 1.2 µM,-1%
same,growth inhibition,[5]; at 3.7 µM,6%
same,growth inhibition,[5]; [16],-13%
same,growth inhibition,[5]; at 11.0 µM,13%
same,growth inhibition,[5]; at 33.0 µM,-87%
same,growth inhibition,[5]; [17],29%
same,growth inhibition,[5]; at 50.0 µM,39.9%
same,growth inhibition,[5]; at 100.0 µM,42%
same,growth inhibition,[6]; at 1.2 µM,1%
same,growth inhibition,[6]; at 3.7 µM,-1%
same,growth inhibition,[6]; [16],-14%
same,growth inhibition,[6]; at 11.0 µM,-2%
same,growth inhibition,[6]; at 33.0 µM,0%
same,growth inhibition,[6]; [17],-17%
same,growth inhibition,[6]; at 50.0 µM,27.1%
same,growth inhibition,[6]; at 100.0 µM,13%
same,growth inhibition,[7]; at 1.2 µM,-1%
same,growth inhibition,[7]; at 3.7 µM,4%
same,growth inhibition,[7]; at 11.0 µM,12%
same,growth inhibition,[7]; at 33.0 µM,14%
same,growth inhibition,[7]; at 100.0 µM,19%
same,growth inhibition,[8]; [16],-5%
same,growth inhibition,[8]; [17],47%
same,growth inhibition,[8]; at 50.0 µM,64.3%
same,growth inhibition,[9]; at 1.2 µM,-4%
same,growth inhibition,[9]; at 3.7 µM,4%
same,growth inhibition,[9]; at 11.0 µM,6%
same,growth inhibition,[9]; at 33.0 µM,11%
same,growth inhibition,[9]; at 100.0 µM,15%
same,growth inhibition,[10]; [16],-10%
same,growth inhibition,[10]; [17],12%
same,growth inhibition,[10]; at 50.0 µM,1.75%
same,growth inhibition,[11]; at 1.2 µM,37%
same,growth inhibition,[11]; at 3.7 µM,49%
same,growth inhibition,[11]; [16],40%
same,growth inhibition,[11]; at 11.0 µM,57%
same,growth inhibition,[11]; at 33.0 µM,65%
same,growth inhibition,[11]; [17],78% (active)
same,growth inhibition,[11]; at 50.0 µM,81% (active)
same,growth inhibition,[11]; at 100.0 µM,75% (active)
same,growth inhibition,[12]; at 1.2 µM,-2%
same,growth inhibition,[12]; at 3.7 µM,2%
same,growth inhibition,[12]; at 11.0 µM,7%
same,growth inhibition,[12]; at 33.0 µM,5%
same,growth inhibition,[12]; at 100.0 µM,32%
same,growth inhibition,[13]; [16],-11%
same,growth inhibition,[13]; [17],57%
same,growth inhibition,[13]; at 50.0 µM,26.5%
same,growth inhibition,[14]; at 1.2 µM,-5%
same,growth inhibition,[14]; at 3.7 µM,6%
same,growth inhibition,[14]; at 11.0 µM,10%
same,growth inhibition,[14]; at 33.0 µM,7%
same,growth inhibition,[14]; at 100.0 µM,53%
CCCCCCOC(=O)NCCOC(=O)Nc1ccccc1,growth inhibition,[1]; at 1.2 µM,1%
same,growth inhibition,[1]; at 3.7 µM,3%
same,growth inhibition,[1]; at 11.0 µM,7%
same,growth inhibition,[1]; at 33.0 µM,7%
same,growth inhibition,[1]; at 100.0 µM,6%
same,growth inhibition,[2]; at 1.2 µM,1%
same,growth inhibition,[2]; at 3.7 µM,1%
same,growth inhibition,[2]; at 11.0 µM,2%
same,growth inhibition,[2]; at 33.0 µM,2%
same,growth inhibition,[2]; at 100.0 µM,1%
same,growth inhibition,[3]; at 1.2 µM,3%
same,growth inhibition,[3]; at 3.7 µM,6%
same,growth inhibition,[3]; at 11.0 µM,11%
same,growth inhibition,[3]; at 33.0 µM,17%
same,growth inhibition,[3]; at 100.0 µM,15%
same,growth inhibition,[4]; at 1.2 µM,-1%
same,growth inhibition,[4]; at 3.7 µM,1%
same,growth inhibition,[4]; at 11.0 µM,3%
same,growth inhibition,[4]; at 33.0 µM,22%
same,growth inhibition,[4]; at 100.0 µM,4%
same,growth inhibition,[5]; at 1.2 µM,4%
same,growth inhibition,[5]; at 3.7 µM,5%
same,growth inhibition,[5]; [16],0%
same,growth inhibition,[5]; at 11.0 µM,7%
same,growth inhibition,[5]; at 33.0 µM,8%
same,growth inhibition,[5]; [17],5%
same,growth inhibition,[5]; at 50.0 µM,19.7%
same,growth inhibition,[5]; at 100.0 µM,7%
same,growth inhibition,[6]; at 1.2 µM,0%
same,growth inhibition,[6]; at 3.7 µM,3%
same,growth inhibition,[6]; [16],-5%
same,growth inhibition,[6]; at 11.0 µM,3%
same,growth inhibition,[6]; at 33.0 µM,5%
same,growth inhibition,[6]; [17],1%
same,growth inhibition,[6]; at 50.0 µM,6.15%
same,growth inhibition,[6]; at 100.0 µM,8%
same,growth inhibition,[7]; at 1.2 µM,6%
same,growth inhibition,[7]; at 3.7 µM,7%
same,growth inhibition,[7]; at 11.0 µM,12%
same,growth inhibition,[7]; at 33.0 µM,17%
same,growth inhibition,[7]; at 100.0 µM,16%
same,growth inhibition,[8]; [16],12%
same,growth inhibition,[8]; [17],10%
same,growth inhibition,[8]; at 50.0 µM,20.2%
same,growth inhibition,[9]; at 1.2 µM,1%
same,growth inhibition,[9]; at 3.7 µM,4%
same,growth inhibition,[9]; at 11.0 µM,1%
same,growth inhibition,[9]; at 33.0 µM,3%
same,growth inhibition,[9]; at 100.0 µM,-2%
same,growth inhibition,[10]; [16],5%
same,growth inhibition,[10]; [17],19%
same,growth inhibition,[10]; at 50.0 µM,6.5%
same,growth inhibition,[11]; at 1.2 µM,3%
same,growth inhibition,[11]; at 3.7 µM,2%
same,growth inhibition,[11]; [16],9%
same,growth inhibition,[11]; at 11.0 µM,5%
same,growth inhibition,[11]; at 33.0 µM,1%
same,growth inhibition,[11]; [17],-2%
same,growth inhibition,[11]; at 50.0 µM,11.1%
same,growth inhibition,[11]; at 100.0 µM,0%
same,growth inhibition,[12]; at 1.2 µM,-1%
same,growth inhibition,[12]; at 3.7 µM,-1%
same,growth inhibition,[12]; at 11.0 µM,2%
same,growth inhibition,[12]; at 33.0 µM,4%
same,growth inhibition,[12]; at 100.0 µM,6%
same,growth inhibition,[15]; at 1.2 µM,2%
same,growth inhibition,[15]; at 3.7 µM,2%
same,growth inhibition,[15]; at 11.0 µM,3%
same,growth inhibition,[15]; at 33.0 µM,9%
same,growth inhibition,[15]; at 100.0 µM,9%
same,growth inhibition,[13]; [16],19%
same,growth inhibition,[13]; [17],53%
same,growth inhibition,[13]; at 50.0 µM,17.7%
same,growth inhibition,[14]; at 1.2 µM,2%
same,growth inhibition,[14]; at 3.7 µM,2%
same,growth inhibition,[14]; at 11.0 µM,13%
same,growth inhibition,[14]; at 33.0 µM,4%
same,growth inhibition,[14]; at 100.0 µM,6%
